“And” between values parts separate entries of the source, which are not always exact repeats. Equal entries are not always repeated. Results filed as inconclusive are left out. The source made the active and inactive calls. Calls come from the whole dose curve; as a rule, active = well fitted inhibition curve with a large enough effect; inconclusive = small, poorly fitted or top-dose-only effect; inactive = flat fitted curve, though single readings scatter.
Molecular target: 15-hydroxyprostaglandin dehydrogenase [NAD(+)] (Homo sapiens) (UniProt P15428)
Assay: Extended Characterization of HPGD Inhibitors: Activity in Primary Assay (HPGD)
Conditions: recombinant HPGD, NADH fluorescence, PGE2 substrate; series mostly up to 57.1 µM; activity, negative = inhibition: at the top concentration
Excerpt: The central role of HPGD is to inactivate prostaglandins such as prostaglandin E2 (PGE2) or prostaglandin D2 (PGD2). These prostaglandins are involved in a number of processes, including inflammation, differentiation, and cellular signaling, which makes HPGD an important target for pharmacological intervention. Inhibition of 15-PGDH (HPGD) activity was screened by utilizing prostaglandin as an electron donor and NAD+ as an electron acceptor/cofactor. An increase in the fluorescence intensity due to conversion of NAD+ to NADH was used to measure the enzyme activity. All compounds were screened using a qHTS approach, where compounds are assayed using at least seven concentrations to generate concentration-response curves for every compound. Briefly, qHTS uses an inter-plate dilution method where the first plate contains the highest concentration of a set of compounds in DMSO, while subsequent plates contain the same compounds in the same well locations, but at successive lower concentrations. NIH Chemical Genomics Center [NCGC] NIH Molecular Libraries Probe Centers Network [MLPCN] MLPCN Grant: MH084681 Assay Submitter (PI): Structural Genomics Consortium
Three uL of enzyme (20 nM final concentration) were dispensed to 1536-well Greiner black solid bottom plates. Compounds (23 nL) were transferred via Kalypsys PinTool. The plates were incubated for 15 min at room temperature, and then 1 uL of substrate/cofactor solution (Substrate/cofactor solution: 1 mM NAD+ and 30 uM prostaglandin (Sigma, prostaglandin E2, #P5640)) were added to start the reaction. The plates were immediately transferred to and read 4 times every 30 seconds on a ViewLux High-throughput CCD imager (Perkin-Elmer) using 340 nm excitation and 450 nm emission fluorescence protocol. The fluorescence intensity difference between the last and the first time points, normalized against controls, was used to compute reaction progress.

Chain of 15-hydroxyprostaglandin dehydrogenase [NAD(+)] (Homo sapiens) (P15428 whole entry, looked up): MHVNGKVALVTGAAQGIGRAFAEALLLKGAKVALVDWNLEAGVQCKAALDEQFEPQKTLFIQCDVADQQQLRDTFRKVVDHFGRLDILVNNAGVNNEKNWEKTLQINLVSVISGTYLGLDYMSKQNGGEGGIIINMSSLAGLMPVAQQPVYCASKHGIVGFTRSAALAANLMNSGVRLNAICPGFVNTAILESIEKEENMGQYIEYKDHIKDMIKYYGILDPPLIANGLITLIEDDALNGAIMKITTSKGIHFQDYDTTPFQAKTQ

SMILES	Potency	activity, negative = inhibition
c1ccc(-n2ccc(-c3nnc4n3CCCCC4)c2)cc1	607 nM (active)	
CC(C)(C)c1ccc(CSc2nc3ncc(Br)cc3[nH]2)cc1		-15.2% (inactive)
CCCCNC(=O)c1ccc2c(c1)ncn2-c1cccc(C)c1	1360 nM (active)	
CC(C)c1cccc(-n2cnc3cc(C(=O)N4CCCCC4)ccc32)c1	68.1 nM (active)	
CC(C)(C)c1ccc(-n2cnc3cc(C(=O)N4CCCCC4)ccc32)cc1	54.1 nM (active)	
Brc1cnc2nc(SCc3ccncc3)[nH]c2c1	1520 nM (active)	
O=C(c1ccc2c(c1)ncn2-c1cccc(Cl)c1)N1CCCCC1	12.1 nM (active)	
CCCCn1cnc2cc(C(=O)N3CCCCC3)ccc21	68.1 nM (active)	
Cc1cccc(-n2cnc3cc(C(=O)N4CCCC(C)(C)C4)ccc32)c1	68.1 nM (active)	
Cc1cccc(-n2cnc3cc(C(=O)N4CC(C)CC(C)C4)ccc32)c1 (stereo not given)	271 nM (active)	
Cc1cc(-c2nnc3n2CCCCC3)c(C)n1-c1cccc(C#N)c1	76.4 nM (active)	
CCOC(=O)c1ccc(-n2c(C)cc(-c3nnc4n3CCCCC4)c2C)cc1	38.3 nM (active)	
Cc1cc(-c2nnc3n2CCCCC3)c(C)n1-c1ccncc1	383 nM (active)	
Cc1cc(-c2nnc3n2CCCCC3)c(C)n1-c1cccc(C(F)(F)F)c1	48.2 nM (active)	
Cc1cc(-c2nnc3n2CCCCC3)c(C)n1-c1ccccn1	1080 nM (active)	
COc1ccc(CSc2nc3ncc(Br)cc3[nH]2)cc1F	85.7 nM (active)	
Cc1cc(-c2nnc3n2CCCCCCC3)c(C)n1-c1ccccc1	383 nM (active)	
O=C(c1ccc2c(c1)ncn2-c1ccc(Cl)cc1)N1CCCCC1	21.5 nM (active)	
Cc1cccc(-n2cnc3cc(C(=O)N4CCCCC4)ccc32)c1	34.1 nM (active) and 19.2 nM (active)	
Cc1cc(-c2nnc3n2CCCCCC3)c(C)n1-c1ccccc1	242 nM (active)	

SMILES	Potency	activity, negative = inhibition
O=C(c1ccc2c(c1)ncn2-c1ccccc1)N1CCCCC1	21.5 nM (active)	
O=[N+]([O-])c1cccc(CSc2nc3ncc(Br)cc3[nH]2)c1	68.1 nM (active)	
COc1ccc(-n2cnc3cc(C(=O)N4CCCCC4)ccc32)cc1	19.2 nM (active)	
Cc1cccc(-n2cnc3cc(C(=O)N4CCC(C(F)(F)F)CC4)ccc32)c1	1520 nM (active)	
Cc1cc(-c2nnc3n2CCCCC3)c(C)n1-c1ccc(Br)cc1	48.2 nM (active)	
Fc1cccc(CSc2nc3ncc(Br)cc3[nH]2)c1	341 nM (active)	
COc1cccc(-n2cnc3cc(C(=O)N4CCCCC4)ccc32)c1	19.2 nM (active)	
Cc1ccc(-n2c(C)cc(-c3nnc4n3CCCCC4)c2C)cc1	34.1 nM (active)	
Cc1cccc(-n2cnc3cc(C(=O)N4CCC(C#N)CC4)ccc32)c1	19200 nM (active)	
Cc1cccc(-n2cnc3cc(C(=O)N4CCCCCC4)ccc32)c1	27.1 nM (active)	
Brc1cnc2nc(SCc3ccccc3)[nH]c2c1	8570 nM (active)	
Cc1cccc(-n2cnc3cc(C(=O)N4CCC(N5CCOCC5)CC4)ccc32)c1		-5.4% (inactive)
Cc1cc(-c2nnc3n2CCCCC3)c(C)n1-c1cccc(Cl)c1	34.1 nM (active)	
Cc1cc(-c2nnc3n2CCCCC3)c(C)n1-c1cccc2ccccc12	54.1 nM (active) and 108 nM (active)	
CC(C)(C)c1cccc(-n2cnc3cc(C(=O)N4CCCCC4)ccc32)c1	171 nM (active)	
Cc1cccc(-n2cnc3cc(C(=O)N4CCCC4)ccc32)c1	383 nM (active)	
c1ccc(-n2cc(-c3nnc4n3CCCCC4)cn2)cc1	3830 nM (active)	
N#Cc1cccc(CSc2nc3ncc(Br)cc3[nH]2)c1	136 nM (active)	
Cc1cc(-c2nnc3n2CCCCC3)c(C)n1-c1ccc(C#N)cc1	96.1 nM (active)	
COc1ccccc1-n1cnc2cc(C(=O)N3CCCCC3)ccc21	27.1 nM (active)	

— PubChem BioAssay AID743171 (National Center for Advancing Translational Sciences (NCATS), 2013)
